Test [1] in a line: inhibitors of TNFa-induced NFkB p65 translocation, primary screen, imaging, HUVEC, MLSMR starter and 10KST1 sets (AID 438;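 active = inhibition above 20% together with a positive visual image hit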;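 also: compound added about 3h40 before a 20 min TNFalpha stimulation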;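 as to inhibition: signal is the nuclear over cytoplasmic p65 intensity ratio per well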). The conditions noted are these: HUVEC TNFa-induced p65 nuclear translocation; cell count: measured here: nuclei count (cytotoxicity indicator), at 2.08 µM; inhibition: at 2 µM, stronger effect = higher value, 0% TNFa-plus-vehicle, 100% no-TNFa wells.
Test [2] can be described thus: reduction of polyQ htt aggregates in cells – imaging, exon1htt(103Q)mCFP cells, high-content imaging, primary screen (AID 483;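 active = visual image review flags a hit and inhibition of aggregation exceeds 20%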;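 also: compound exposure lasted 3 days before fixation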;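 as to nuclei count: percent of the per-plate median nuclei count of sample wells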). Conditions: exon1htt(103Q)mCFP cell line, aggregate imaging, at 2 µM; inhibition of aggregation: stronger effect = higher value; nuclei count: measured here: cell count, toxicity.
Test [3] can be described thus: endothelial E-selectin expression blockers – imaging, HUVEC, immunofluorescence, MLSMR starter and 10KST1 sets, primary screen (AID 487;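 active = visually confirmed hit in the image check and inhibition above 20%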;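 as to inhibition: signal is fraction of cell area covered by stained E-selectin grains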;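 as to nuclei count: 100% = median nuclei count of all wells on the same plate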). Conditions: HUVEC TNFalpha-induced E-selectin immunofluorescence imaging, at 2 µM; inhibition: stronger effect = higher value; nuclei count: measured here: cell number, toxicity.
Test [4] is described as follows: Primary imaging screen for DUSP6 inhibitors that restore phospho-Erk in transfected HeLa cells, chemical complementation (AID 609;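 active = compounds giving at least 50% inhibition in the cell-based MKP-3 phosphatase rescue imaging test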;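 as to inhibition: phospho-Erk level distribution per well compared with pooled transfected vehicle control wells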). Conditions: HeLa MKP-3 transfected, phospho-Erk imaging KS statistic, at 10 µM, cells stimulated with TPA for 15 min.
Test [5] has as its target Dual specificity protein phosphatase 6 (Homo sapiens) (UniProt Q16828). Described as above. Conditions: HeLa MKP-3 transfected, phospho-Erk imaging KS statistic; at 10 µM; stronger effect = higher value; cells stimulated with TPA for 15 min.
Test [6] addresses Voltage-gated potassium channel subunit beta-2 (Rattus norvegicus) (UniProt P62483). Description: inhibitors of rat Kvbeta2 reductase activity – biochemical, NADPH fluorescence, primary screen (AID 622;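 active = fluorescence slope higher than the sample average by over 3 SD, cut at about -0.22 in these data, passing the limit was not always enough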;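 also: slope of raw intensity against log time taken from 70 to 1610 s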). The conditions noted are these: recombinant KvBeta, 4-cyanobenzaldehyde reduction, at 10 µM, stronger effect = higher value.
Test [7] has the same target. Description: enhancers of rat Kvbeta2 NADPH turnover – biochemical, NADPH fluorescence, primary screen (AID 623;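 active = NADPH fluorescence slope more negative than the mean of all samples by about 3 SD, 99.7% confidence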;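 also: fluorescence intensity change per second fitted from 20 to 320 s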). Conditions: Recombinant KvBeta, NADPH fluorescence decrease slope, 10 min; at 10 µM; stronger effect = lower value.
The target of test [8] is Alpha-2C adrenergic receptor (Homo sapiens) (UniProt P18825). Description: compounds altering alpha2C-coupled GIRK flux – cell-based, HEK293 alpha2C/GIRK1/2, thallium flux, primary screen (AID 624;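 active = fluorescence slope after compound addition differing from the mean of all screened samples at 99.7% confidence, in either direction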;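 also: slope of fluorescence ratio to pre-addition baseline per second over 15 to 24 s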). The conditions noted are these: thallium flux BTC fluorescence, at 10 µM, actives lie on both sides.
Test [9] is described as follows: inhibitors of larval lipid processing in zebrafish, primary screen, whole organism, PED6 fluorescence, gall bladder and intestine (AID 686;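 active = a full or partial loss of lipid-probe fluorescence in the fish gall bladder, intestine or both, judged by eye; inactive = no fluorescence loss, or compound toxic to the fish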;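 also: larvae 5 to 7 days old with five fish per well; signal comes from phospholipase A2 cleavage of quenched PED6 carried via bile; overnight exposure to compound and PED6 before scoring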). Conditions: Zebrafish larvae PED6 lipid processing, fluorescence scoring; screened at 20 µM (by protocol).
Test [10] can be described thus: loss of swimming-algae plug formation – whole organism, Chlamydomonas reinhardtii, WT vs cilia-less mutant, absorbance, 96-well, primary screen (AID 463189).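 Also: 0% = wild type cc124 cells in DMSO and 100% = ciliumless bld1 mutant cells.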 Conditions: Chlamydomonas reinhardtii gravitaxis, OD600 absorbance, 2 days; at 10 µM; stronger effect = higher value.
Test [11] can be described thus: blockers of RIG-like receptor reporter activation – cell-based, Sendai virus stimulus, luciferase, 10K MLSCN set, TLR/RLR signaling modifier project, primary screen (AID 602276;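 active = inhibition at or above 50% at 10 µM; inactive = inhibition below 50%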;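 also: firefly luciferase from ISG56 promoter only with Renilla not read in this screen; 0% = Sendai virus plus DMSO and 100% = medium plus DMSO without virus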). Conditions: HEK293 RL24 IRF3 luciferase reporter, at 10 µM, stronger effect = higher value. (A reporter such as luciferase makes a cellular process visible.)
A short description of test [12]: TLR3 IRF3 reporter activation blockers – cell-based, poly I:C stimulus, luciferase, 10K MLSCN set, primary screen (AID 602277;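 active = inhibition of the reporter signal at or above 50%; inactive = inhibition below 50%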). The conditions noted are these: HEK293-TLR3 RL24 IRF3 luciferase reporter, at 10 µM, stronger effect = higher value.
The target of test [13] is Muscarinic acetylcholine receptor M4 (Homo sapiens) (UniProt P08173). In words: M4-linked GIRK flux change, two-sided – cell-based, HEK293 M4/GIRK, thallium flux, BTC-AM, M4 allosteric agonist project, primary screen (AID 625;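 active = fluorescence slope after compound addition differing from the mean of all tested samples at 99.7% confidence, mostly higher but some lower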;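 also: thallium influx through GIRK channels coupled to M4 in HEK293 cells with BTC-AM dye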). Conditions: at 10 µM, actives lie on both sides.
The mark [14] stands for this setting: measured here: cell density z-score.
Where [15] appears, read: measured here: nuclear c-Myc green intensity z-score.
Where [16] appears, read: measured here: nuclear pErk red intensity z-score, stronger effect = higher value.

The structures appear in SMILES notation. Where “and” joins values, the source holds several entries; their conditions need not be identical. Identical values can stand only once. Calls of active or inactive are those of the source.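 The calls were made as follows, unless noted: active = inhibition at or above 50% relative to wild type and mutant plate controls; inactive = inhibition below 50%.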

In general, inhibition refers to the drop in the measured response relative to a control, in per cent.

Sequence of Dual specificity protein phosphatase 6 (Homo sapiens) (Q16828 whole entry, looked up): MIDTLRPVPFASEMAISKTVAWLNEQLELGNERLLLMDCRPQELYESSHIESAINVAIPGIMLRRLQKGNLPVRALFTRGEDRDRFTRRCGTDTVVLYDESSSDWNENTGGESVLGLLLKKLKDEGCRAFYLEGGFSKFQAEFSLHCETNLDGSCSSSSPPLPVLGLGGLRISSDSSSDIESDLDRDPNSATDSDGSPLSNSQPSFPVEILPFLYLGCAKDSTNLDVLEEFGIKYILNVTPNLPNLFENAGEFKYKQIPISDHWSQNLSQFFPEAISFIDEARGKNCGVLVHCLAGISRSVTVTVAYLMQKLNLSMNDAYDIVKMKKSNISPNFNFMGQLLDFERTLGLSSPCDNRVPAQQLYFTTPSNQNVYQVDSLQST
Sequence of Voltage-gated potassium channel subunit beta-2 (Rattus norvegicus) (P62483 whole entry, looked up): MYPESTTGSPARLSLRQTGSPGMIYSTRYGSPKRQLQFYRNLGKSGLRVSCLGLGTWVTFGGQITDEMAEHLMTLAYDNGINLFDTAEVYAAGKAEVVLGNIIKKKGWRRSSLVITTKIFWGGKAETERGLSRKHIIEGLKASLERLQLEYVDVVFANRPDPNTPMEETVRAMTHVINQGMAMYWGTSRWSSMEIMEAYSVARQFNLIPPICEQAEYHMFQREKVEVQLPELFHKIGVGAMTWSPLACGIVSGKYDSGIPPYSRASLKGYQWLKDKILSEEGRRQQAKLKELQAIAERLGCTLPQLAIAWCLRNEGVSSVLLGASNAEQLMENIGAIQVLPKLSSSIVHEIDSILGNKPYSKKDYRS
Sequence of Alpha-2C adrenergic receptor (Homo sapiens) (P18825 whole entry, looked up): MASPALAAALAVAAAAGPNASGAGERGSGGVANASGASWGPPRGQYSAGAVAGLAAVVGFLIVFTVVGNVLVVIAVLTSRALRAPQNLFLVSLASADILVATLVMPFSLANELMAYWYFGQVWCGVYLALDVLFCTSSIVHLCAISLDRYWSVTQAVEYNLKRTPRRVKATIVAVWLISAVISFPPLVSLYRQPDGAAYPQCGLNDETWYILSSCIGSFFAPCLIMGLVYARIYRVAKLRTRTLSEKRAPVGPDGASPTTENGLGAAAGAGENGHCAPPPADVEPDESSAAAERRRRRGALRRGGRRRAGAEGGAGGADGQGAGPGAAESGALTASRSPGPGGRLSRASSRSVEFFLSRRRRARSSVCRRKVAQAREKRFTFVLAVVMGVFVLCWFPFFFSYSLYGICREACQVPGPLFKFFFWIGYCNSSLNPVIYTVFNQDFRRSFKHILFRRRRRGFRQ
Sequence of Muscarinic acetylcholine receptor M4 (Homo sapiens) (P08173 whole entry, looked up): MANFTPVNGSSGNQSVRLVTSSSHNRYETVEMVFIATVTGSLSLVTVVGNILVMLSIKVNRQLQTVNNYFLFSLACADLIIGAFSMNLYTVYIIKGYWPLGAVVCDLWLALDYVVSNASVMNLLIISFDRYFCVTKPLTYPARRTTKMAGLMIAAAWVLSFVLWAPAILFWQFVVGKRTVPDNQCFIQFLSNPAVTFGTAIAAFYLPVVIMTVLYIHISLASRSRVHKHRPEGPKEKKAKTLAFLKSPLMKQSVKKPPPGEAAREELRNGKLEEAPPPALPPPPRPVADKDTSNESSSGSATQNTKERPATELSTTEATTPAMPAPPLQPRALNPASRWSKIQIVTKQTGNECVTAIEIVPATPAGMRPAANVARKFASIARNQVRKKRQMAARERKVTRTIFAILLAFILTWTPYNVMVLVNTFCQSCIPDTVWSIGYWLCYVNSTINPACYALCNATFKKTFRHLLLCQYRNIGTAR

On to `CC1(C)Cc2c(c(N3CCOCC3)nc3sc(C#N)c(N)c23)CS1`, for which the cell count in [1] was 626. In addition, the inhibition in test [1] was -0.4% (inactive); in test [3], -68.9% (inactive); in test [5], 5.42% (inactive); in [10], 21.2% (inactive); in [11], -2.57% (inactive); in [12], 16.1% (inactive). Also, the inhibition of aggregation in test [2] was -6.4% (inactive). In addition, the nuclei count in test [2] came to 114%; in test [3] it was 120%. The z-score was -0.238 in test [4] (setting [14]), -0.405 in test [4] (setting [15]) and 0.382 in test [4] (setting [16]). The fluorescence slope in test [6] was -0.0293 (active). Further, the NADPH fluorescence slope in test [7] was -1.7e-06 (inactive). For the same compound, in test [8], the slope is 0.00535 (inactive). Besides, in test [9], the compound was called inactive.
As to `CCOC(=O)C1CCN(C(C)=C2C(=O)c3ccccc3C2=O)CC1`, the cell count in [1] came to 476. Besides, the inhibition was -0.3% (inactive) in test [1]; -21.4% (inactive) in [3]; 7.73% (inactive) in test [5]; 25.7% (inactive) in [10]; 6.04% (inactive) in test [11]; 16.6% (inactive) in [12]. Besides, the inhibition of aggregation in test [2] was -15.9% (inactive). Besides, the nuclei count in test [2] was found to be 104%; in [3] it was 95.3%. In addition, the values for the z-score in test [4] (setting [14]), in [4] (setting [15]) and in test [4] (setting [16]) were -0.165, 0.853 and 0.114, respectively. For the same compound, the fluorescence slope was -0.418 (inactive) in test [6] and 0.0035 (inactive) in [13]. The NADPH fluorescence slope in test [7] was -3.2e-05 (inactive). Also, the slope in test [8] is 0.00587 (inactive). For the same compound, the compound was called inactive in [9].
Consider `COCCCN1C(=O)C(O)=C(C(=O)c2ccco2)C1c1ccc(Br)cc1` (stereo unspecified), for which, in test [1], the cell count was 417. For the same compound, the inhibition in test [1] was -4.6% (inactive); in test [3] it was -25.5% (inactive); in test [5], -4.7% (inactive); in test [10], 6.25% (inactive); in [11] it was 23.9% (inactive); in [12] it was 22.2% (inactive). In addition, the inhibition of aggregation in [2] is -13.4% (inactive). The results for the nuclei count in test [2] and in test [3] were 107% and 117%, respectively. The z-score is -1.16 in test [4] (setting [14]), 0.864 in test [4] (setting [15]) and 0.315 in [4] (setting [16]). Moreover, the fluorescence slope in test [6] is -0.457 (inactive). Also, the NADPH fluorescence slope in test [7] was 7.2e-06 (inactive). The slope in test [8] is 0.00512 (inactive). For the same compound, the result in test [9] was inactive.
As for `c1ccc(CN(CC2=NCCN2)c2ccccc2)cc1`, the cell count in test [1] was 455 and 493. For the same compound, the inhibition was 0% (inactive) and 19.7% (inactive) in test [1]; -8.6% (inactive) and -65.1% (inactive) in test [3]; 8% (inactive) and 13.3% (inactive) in test [5]; -11.5% (inactive) and 25.6% (inactive) in test [10]; -7.89% (inactive) and 7.92% (inactive) in test [11]; 0.563% (inactive) and 36.8% (inactive) in test [12]. Also, the inhibition of aggregation in test [2] is 9.9% (inactive) and 6.3% (inactive). Also, the nuclei count in test [2] was 97.2% and 85%; in test [3], 98.7% and 128%. Moreover, the z-score in [4] (setting [14]) is 0.164 and -0.173; in [4] (setting [15]), 0.692 and 0.37; in [4] (setting [16]), -0.518 and 0.488. The fluorescence slope in test [6] is -0.512 (inactive) and -0.523 (inactive). Moreover, the NADPH fluorescence slope in [7] was -3e-05 (inactive) and -2.5e-05 (inactive). The slope in [8] was 0.00381 (inactive) and 0.00497 (inactive). Also, in [9], the compound was classed as inactive.
As for `Cn1nnnc1SCC1=C(C(=O)O)N2C(=O)[C@@H](NC(=O)[C@H](O)c3ccccc3)[C@H]2SC1`, the cell count in test [1] turned out to be 634. Also, the inhibition in test [1] was -4% (inactive); in test [3] it was -44% (inactive); in [5], 11.3% (inactive); in [10], 22.9% (inactive); in test [11], 10.3% (inactive); in test [12], 42% (inactive). Further, the inhibition of aggregation in [2] is -4.8% (inactive). In addition, the nuclei count in test [2] came to 106%; in [3], 107%. The results for the z-score in [4] (setting [14]), in test [4] (setting [15]) and in [4] (setting [16]) were 1.21, 1.9 and -1.92, respectively. In [6], the fluorescence slope was -0.45 (inactive). The NADPH fluorescence slope in [7] is -5.3e-05 (inactive). For the same compound, in test [8], the slope was 0.00577 (inactive). The outcome in test [9] was inactive.

(Values after PubChem BioAssay.)
